Values without a mark were called inactive.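 How the source made its calls: active means compound raises insulin release from rat beta cells at 5 mM glucose, no numeric limit stated; inactive means the rest.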
Test: stimulators of insulin release from INS-1E, primary screen, cell-based, 5 mM glucose, NPC library (AID 1117329); further: reference of the scale not given here
Conditions: rat INS-1E insulin secretion, at 10 µM, hits give high values

Row | Compound | insulin secretion stimulation [%]
1 | Cc1cccc(C)c1NC(=O)CN(CC(=O)O)CC(=O)O | -2.1
2 | CCCCCCCCCCOCC(O)CN (stereo unspecified) | 4.5
3 | Nc1ccc([N+](=O)[O-])c(C(F)(F)F)c1 | 0.2
4 | CC1(C)OC[C@@H]2O[C@@]3(C(=O)O)OC(C)(C)O[C@H]3[C@@H]2O1 | 4.8
5 | CC(O)CCCCn1c(=O)c2c(ncn2C)n(C)c1=O (stereo unspecified) | 3.75
6 | CC(=O)OC[C@H]1O[C@@](COC(C)=O)(O[C@H]2O[C@H](COC(C)=O)[C@@H](OC(C)=O)[C@H](OC(C)=O)[C@H]2OC(C)=O)[C@@H](OC(C)=O)[C@@H]1OC(C)=O | -0.2
7 | CCc1oc2ccccc2c1C(=O)c1cc(I)c(O)c(I)c1 | -1.6
8 | CCCCC(C)(O)CC=C[C@H]1[C@H](O)CC(=O)[C@H]1CCCCCCC(=O)OC (stereo partly specified) | 0.9
9 | O=C1c2ccccc2CCc2ccccc21 | 2.7
10 | Nc1c(NC/C=C\COc2cc(CN3CCCCC3)ccn2)c(=O)c1=O | 0.1
11 | Oc1ccccc1-c1nnco1 | 3.2
12 | C=CCNc1nc(NCC=C)nc(N2CCN(C(c3ccc(F)cc3)c3ccc(F)cc3)CC2)n1 | -0.6
13 | O=Cc1ccccc1C=O | -0.6
14 | CC(=O)OC[C@H]1O[C@@H](n2ncc(=O)[nH]c2=O)[C@H](OC(C)=O)[C@@H]1OC(C)=O | 1.7
15 | Oc1cccc(O)c1O | 2.5
16 | CCCC(=O)O[C@]1(C(=O)CC)CC[C@H]2[C@@H]3CCC4=CC(=O)CC[C@]4(C)[C@H]3[C@@H](O)C[C@@]21C | 6.6

— PubChem BioAssay
